Out of some 330,000 compounds screened, about 4,200 (1.3%) were called active. Another 6% or so got no clear call; they are omitted. What follows is part of a selection rich in actives, with near analogues and random picks from the rest. Unmarked numbers belong to inactive results. Calls follow the shape of the dose curve; as a rule, active = well fitted activation curve with a large enough effect; inconclusive = small, poorly fitted or top-dose-only effect; inactive = no such curve, though single readings can be large or run the other way.
Potency is read from the fitted curve at half-maximal effect.

The nature of this assay: qHTS screen for small molecules that induce genotoxicity in human embryonic kidney (HEK293T) cells expressing luciferase-tagged ELG1. Also: nearly all actives have a fitted effect of over 60% in size. As to activity change, positive = activation: % of control where 0% means no effect. As to conditions: HEK293T ELG1-luciferase reporter, luminescence, 16 h; series mostly up to 46 µM; activity change, positive = activation: at the top concentration. Put shortly: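 After overnight (16 hr) compound treatment at 37 °C, ELG1-luciferase HEK293T cells were lysed with ONE-Glo; luminescence quantified 30 min later at room temperature.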
In the case of `Cc1c(C(=O)Nc2ccccc2)sc2nc3n(c(=O)c12)CCCCC3`, the “activity change, positive = activation” value is 10.3%.
Take `COCCNC(=O)COc1ccccc1C`: the “activity change, positive = activation” value was 3.83%.
The same measure, in the same setting: the value for `O=C(OCC(=O)N1CCCCCC1)c1ccc(Cl)nc1` was 0.144%.
On the same count and under the same terms, the value for `C/C=C/c1ccc(OCC(=O)NNC(=O)CN(C)S(=O)(=O)c2ccc(C)cc2)c(OC)c1` was 0.0839%.
The same measure, in the same setting: the value for `COc1ccc(-c2nnc(SCc3cccnc3)o2)cc1` was 15.4%; that for `CCOC(=O)C1=CN(Cc2ccc(Br)cc2)S(=O)(=O)NC1C` (stereo not drawn) was 2.38%; that for `CCOC(=O)[C@H]1[C@H]2COc3ccccc3[C@@H]2N2C(=O)CN(Cc3ccccc3)C(=O)[C@@]12C` was 0.713%.
As for `O=C(Nc1ccccc1)c1ccco1`, the “activity change, positive = activation” value was 10.5%.
Still for that read-out and setting: the value for `COc1ccc(C(=O)COC(=O)CN2C(=O)C3CC=CCC3C2=O)c(OC)c1` (stereo not drawn) was 10.6%; that for `Cc1noc(C)c1NC(=O)Nc1ccc2c(c1)C(=O)N([C@H](C)CO)C[C@H](C)[C@@H](CN(C)C(=O)Nc1ccccc1)O2` was 3.31%.
On to `O=C(Nc1ccc(Cl)cn1)c1ccc2c(c1)OCCO2`, for which the Potency was 1.16 µM (active).
`COc1ccc(COC(=O)c2n[nH]c3ccccc23)cc1F`: the Potency is 14.6 µM (active).
For `O=C(Nc1ccccc1)c1ccc2c(c1)OCCCO2`, the Potency is 0.517 µM (active).
On to `COc1ccc(OC)c(-c2csc(-c3cccs3)n2)c1`, for which the “activity change, positive = activation” value is 3.44%.
As for `CC(=O)c1sc(N)nc1C`, the “activity change, positive = activation” value was 4.58%.
The same measure, in the same setting: next, `COc1ccccc1N1CCN(C(=O)CSc2ncnc3c2cnn3-c2ccc(C)c(C)c2)CC1`: 0.292%.
The same measure, in the same setting: next, `CCOC(=O)c1c(N)nn(C(=O)c2ccccc2)c1-c1ccccc1`: -8.81%.
Regarding `Cc1cccc(NC(=O)COc2ccc(Br)cc2C)n1`, the Potency is 2 µM (active).
For the molecule `CCOc1cccc(C(=O)Nc2nnc(-c3cccs3)s2)c1`, the Potency is 1.16 µM (active).
With `Clc1ccc(Nc2nc(-c3cccs3)cs2)nc1`, the Potency is 1.16 µM (active).
Regarding `Cn1ccnc1SCC(=O)Nc1ccc2c(c1)OCCO2`, the Potency is 9.2 µM (active).
With `CCC(C(=O)OC)n1cnc2c(oc3ccccc32)c1=O` (stereo not drawn), the “activity change, positive = activation” value was 5.09%.
The same measure, in the same setting: next, `O=C(NCCCNC(=O)c1ccccc1Cl)c1cnccn1`: 1.2%; `CC(=O)Oc1ccc2c(c1)C(=O)c1ccccc1C2=O`: 18.5%.
Regarding `CN(C)c1ccc(-c2nnc(-c3cccnc3)o2)cc1`, the Potency was 10.3 µM (active).
On to `COc1cc(/C=N\Nc2ccc([N+](=O)[O-])cn2)ccc1OCC(=O)O`, for which the “activity change, positive = activation” value was -0.169%.
Same read-out and setting: the value for `Cc1cccc(NC(=O)Nc2ccc(OCc3ccccc3)cc2)n1` was 4.5%; that for `Cc1cc(=O)oc2cc(OCCC[n+]3ccccc3)ccc12` was 2.93%.
Still for that read-out and setting: next, `CCCOC(=O)Nc1ccccc1C(N)=O`: -0.681%.
Same read-out and setting: next, `Cc1cccc(C(=O)OCC(=O)Nc2ccc(F)cc2)c1`: 8.07%.
For `O=C(CSc1nc2ccccc2c(=O)n1-c1ccc(F)cc1)NC1CC1`, the “activity change, positive = activation” value is 4.22%.
With `CS(=O)(=O)N1CCC(C(=O)N2CCN(c3ccccc3)CC2)CC1`, the “activity change, positive = activation” value is 21.4%.
On the same count and under the same terms, the value for `COc1cc(C(=O)OCc2ccc([N+](=O)[O-])cc2)cc(OC)c1OC` was 5.71%.
For `CCC(C)N(C(=O)CSc1ncnc2c1cnn2-c1ccccc1)C1CCS(=O)(=O)C1` (stereo not drawn), the “activity change, positive = activation” value was 8.25%.
Still for that read-out and setting: next, `CN(C(=O)c1cccc(NC(=O)C2CCN(C(=O)OC(C)(C)C)CC2)c1)C1CCC1`: -4.07%; `CN1CCN(c2ccc(NC(=O)c3ccc4c(c3)[nH]c(=O)n4Cc3ccc(F)cc3)cc2)CC1`: -2.36%; `CC(C)CC1NC(=O)c2cc(Cl)ccc2-n2c1nc1ccccc1c2=O` (stereo not drawn): 0.392%.
Take `Cc1cc(CN(C)C(=O)c2cc(COc3ccc(C)c(C)c3)on2)n[nH]1`: the Potency was 2.91 µM (active).
`Cc1cccc(-n2ncc(Cl)c(Cl)c2=O)c1`: the “activity change, positive = activation” value is -13.8%.
For `CC1O[C@H](OC2C(COC3OC(CO)C(O)[C@H](O)C3O)OC(OC3CC[C@]4(C)C(CC[C@@]5(C)[C@@H]4C=C[C@]46OC[C@@]7(CCC(C)(C)C[C@H]74)C(O)C[C@@]56C)C3(C)C)C(O)C2O)C(O)C(O)C1O` (stereo partly drawn), the “activity change, positive = activation” value was 2.19%.
Still for that read-out and setting: the value for `Cc1ccc(NC(=O)CN(C)C(=O)c2ccc(Cl)c(S(=O)(=O)NCc3ccco3)c2)cc1` was -2.11%.
On the same count and under the same terms, next, `Cc1ccc(-c2nnc(SC(C)C#N)n2N)cc1` (stereo not drawn): 13.4%.
For the molecule `O=C(NCCc1cccc(F)c1)C1CCCN(c2nc3ccccc3s2)C1` (stereo not drawn), the “activity change, positive = activation” value is -3.62%.
The same measure, in the same setting: next, `CCCCCCSc1ccc([C@@H]2[C@H]3C(=O)N(CC)C(=O)[C@H]3[C@]3(C(=O)OC)CCCCN23)cc1`: 1.28%.
With `CCOC(=O)C1CCN(C(=O)CN2C(=O)NC(C)(c3ccc4cc(OC)ccc4c3)C2=O)CC1` (stereo not drawn), the “activity change, positive = activation” value is -5.31%.
Same read-out and setting: next, `COc1cc2ccccc2cc1C(=O)Nc1ccc(N2CCOCC2)cc1`: 16.1%; `COc1ccc(C)cc1Nc1nc(C)nc2c1oc1ccccc12`: 0.558%.
The same measure, in the same setting: next, `C[C@H]1COC(=O)[C@H](CC(=O)OC(C)(C)C)C/C=C\C[C@@H](CC(=O)N[C@H](CO)Cc2ccccc2)C(=O)N1`: 1.67%.
Take `O=C(Nc1cc(C(F)(F)F)ccc1Cl)c1cc2nc3c(c(C(F)(F)F)n2n1)CCCC3`: the Potency was 8.2 µM (active).
Turning to `COC(=O)CCC(=O)N1CCCC(CO)(Cc2ccccc2)C1` (stereo not drawn), the Potency is 20.6 µM (active).
Take `O=C(CSc1ncnc2sccc12)NC1CCS(=O)(=O)C1` (stereo not drawn): the “activity change, positive = activation” value was 1.63%.
As to `CC1(C)CN(c2ccc(-c3ccnc4ncnn34)cc2)C1=O`, the Potency is 12.6 µM (active).
Turning to `COc1ccc(/C=C(\C#N)C(=O)ONC2=NCCCCC2)cc1`, the “activity change, positive = activation” value is -2.29%.

The values are drawn from PubChem BioAssay AID504466 (National Center for Advancing Translational Sciences (NCATS), 2011).
